# FLuc inh: Firefly luciferase inhibition profiling of diverse chemical library using quantitative high-throughput screening; 76,000 compounds, 2.5% hits; Luciferin 4-monooxygenase (Photinus pyralis), P08659; purified P. pyralis luciferase, luminescence, biochemical; Potency, µM (highest dose often 115 µM), actives largely listed as inhibitors; note: nearly all actives have a fitted effect of over 65% in size
# Target sequence (P08659 whole entry, looked up): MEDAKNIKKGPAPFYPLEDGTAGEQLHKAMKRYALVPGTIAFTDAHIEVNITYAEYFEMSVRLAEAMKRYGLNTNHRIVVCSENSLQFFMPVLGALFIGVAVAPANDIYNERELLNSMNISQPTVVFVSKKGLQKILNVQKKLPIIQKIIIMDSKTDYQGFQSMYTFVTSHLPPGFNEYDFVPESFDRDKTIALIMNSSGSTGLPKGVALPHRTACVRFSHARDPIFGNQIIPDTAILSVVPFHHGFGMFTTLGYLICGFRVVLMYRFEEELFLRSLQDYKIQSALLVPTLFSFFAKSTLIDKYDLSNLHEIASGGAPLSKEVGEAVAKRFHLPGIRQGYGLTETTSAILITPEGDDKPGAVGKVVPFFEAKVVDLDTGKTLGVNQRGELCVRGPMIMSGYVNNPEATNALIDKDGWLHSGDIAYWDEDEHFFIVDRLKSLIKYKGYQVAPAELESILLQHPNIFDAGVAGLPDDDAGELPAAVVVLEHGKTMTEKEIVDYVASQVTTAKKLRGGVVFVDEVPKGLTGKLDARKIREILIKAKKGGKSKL
#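 Cell-free enzyme assay, 10nM P. pyralis luciferase, luciferin and ATP each at 10uM. Inhibition profiled over a 6-point titration, read as luminescence.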
# NIH3T3 tox: Cytotoxic Profiling in NIH 3T3 Cell Line of Diverse Libraries Using Quantitative High-Throughput Screening; NIH 3T3 viability, CellTiter-Glo ATP luminescence, 48-72 h; 94,000 compounds, 4.3% hits; Potency, µM (top dose mostly 96.7 µM), hits mostly inhibitors; note: nearly all actives have a fitted effect of over 55% in size
#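 Cells were seeded at 400 per well, treated with pin-transferred compound, and kept 48 or 72 hr at 37 °C before CellTiter-Glo addition and luminescence imaging of cellular ATP.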
# hNpr1 antagonist: Natriuretic polypeptide receptor (hNpr1) antagonism - Primary qHTS; Atrial natriuretic peptide receptor 1 (Homo sapiens), P16066; HEK293 hNpr1 GloSensor cGMP, ANP-stimulated luminescence; Potency, µM (series often up to 46.3 µM), actives largely listed as inhibitors; 76,000 compounds, 1.6% hits; AID 1347048, 2019; calls by dose curve; note: nearly all actives have a fitted effect of over 60% in size
#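 HEK293 cells stably expressing human Npr1 and cGMP GloSensor pGS-40F, loaded 2 h with 2% GloSensor reagent, given compound 30 min at room temperature. Luminescence read before and 20 min after 0.1 nM hNppA.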
# HEK cytotox: Cytotoxic Profiling in HEK 293 Cell Line of Diverse Libraries Using Quantitative High-Throughput Screening; 94,000 compounds, 6.6% hits; AID 1345083, 2018; HEK 293 viability, ATP luminescence (CellTiter-Glo), 48-72 h; Potency, µM (titrated, usually from 115 µM), hits mostly inhibitors; note: nearly all actives have a fitted effect of over 60% in size
#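 qHTS cytotoxicity; HEK 293, 250 cells/well; compound pinned; 48 or 72 hr, 37 degree Celsius, 5% CO2, 95% humidity; CellTiter-Glo, 10 min RT; luminescence (ATP).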
# GPT2 inhibitor: Primary qHTS assay for inhibitors of Glutamate pyruvate transaminase 2 (GPT2); Alanine aminotransferase 2 (Homo sapiens), Q8TD30; Recombinant GPT2, coupled pyruvate oxidase/HRP Amplex Red fluorescence; Potency, µM (top dose mostly 57.7 µM), hits mostly inhibitors; 100,000 compounds, 0.25% hits; note: nearly all actives have a fitted effect of over 60% in size
#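 Inhibition is scored from Amplex Red fluorescence generated when pyruvate oxidase and HRP act on pyruvate released by GPT2. Reactions contain 10ng/uL enzyme, 250uM a-KG and 2mM L-alanine and run 30 min at room temperature.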
# Hits are given with their value; - = inactive; ? = inconclusive; . = not tested or not shown; ! = not confirmed by another sample; [ ] = another dose, or the depositor's remark. Sampled rows, rich in hits. Any-hit rate of the full collection: about 10%. Unless noted, calls come from the whole dose curve; as a rule, active = well fitted curve in the direction sought with a large enough effect; inconclusive = small, poorly fitted or top-dose-only effect, or another doubt; inactive = no such curve, though single readings can be large; an effect the other way counts as inactive or inconclusive.
SMILES,FLuc inh,NIH3T3 tox,hNpr1 antagonist,HEK cytotox,GPT2 inhibitor
O=C(NCC1CCCCC1)C1CCN(C(=O)c2ncn3c2COC(c2ccc(F)cc2)C3)CC1 (centres undefined),-,-,-,-,-
CC(C)(C)c1nnc2ccc(C(=O)NCc3ccc(F)c(F)c3)cn12,.,?,.,-,-
COc1ccccc1-c1ccc(CN2CCCCC2C(=O)NC2CCCC2)cc1 (centres undefined),.,?,.,35µM!,.
Cc1cc(CN2CCn3c(nn(-c4ccc(C(F)(F)F)cc4)c3=O)C2)no1,.,?,.,89µM,-
COc1ccccc1CN1Cc2cc(NS(=O)(=O)c3ccc(C)c(F)c3)ccc2OC(C)C1=O (centres undefined),-,?,-,?,-
CN1c2cc(C(=O)Nc3ccc(OC(F)(F)F)cc3)ccc2C(=O)N2CCCCCC21 (centres undefined),?,?,?,?,-
O=C(CCc1c[nH]c2ccccc12)N1CCC(Cc2nc(-c3ccncc3)n[nH]2)CC1,.,?,.,-,-
COc1ccc(-c2cnc3[nH]cc(CC(=O)Nc4ccc(F)c(Cl)c4)c3c2)cc1,-,32µM,-,?,?
COc1ccc(CN2CCN(c3cc(N(C)C)ncn3)CC2CCO)c(C)c1C (centres undefined),-,?,-,?,-[11.5 µM]
O=C(Nc1ccccc1)NC1CCCN(Cc2ccc(-c3cncnc3)cc2)C1 (centres undefined),.,-,.,?,-
COc1ccc(-c2cc(N3CCC(NC(=O)c4ccc(Cl)s4)CC3)n[nH]2)cc1,-,?,-,25µM,-
CS(=O)(=O)N1CC2(CCN(Cc3cccc(C(N)=O)c3)CC2)Cc2ccccc21,.,-,.,-,-
Cc1ccc(C(=O)N2CCCN(c3cc(-c4ccccc4)[nH]n3)CC2)cc1,-,-,-,?,-
COc1ccccc1Nc1ccnc(N2CCC(NC(=O)Cc3ccc(F)cc3)CC2)n1,.,?,.,44.7µM,-
Cc1n[nH]c(C)c1CNC(=O)C1CCN(C(=O)c2ncn3c2COC(c2ccc(F)cc2)C3)CC1 (centres undefined),25.1µM,-,-,-,-
Cc1nnc(-c2cc(-c3ccccc3Oc3ccccc3)ccn2)n1C,-,?,-,89µM,-
O=c1c2c(n(Cc3cccnc3)n1-c1ccccc1)CN(CC1CCOC1)CC2 (centres undefined),-,?,-,-,-
COc1ccc(C2Cn3nnc(-c4noc(-c5ccc(C)s5)n4)c3CO2)cc1 (centres undefined),-,-,-,-,-
COc1cccc(-c2ccc(C(=O)N3CCC(NC(=O)C4CCCC4)CC3)cc2)c1,.,?,.,?,-
FC(F)(F)c1ccc(CN2CC[C@H](c3nc4ccc(C(F)(F)F)cc4[nH]3)C2)cc1,?,32µM,?,35µM,-
C#CCNC(=O)c1cc(-c2ccc(C(F)(F)F)cc2)nc2c1cnn2C,.,?,.,25.1µM,.
O=C1CCCCC(C(=O)NCc2ccc3c(c2)OCO3)N1 (centres undefined),-,-,-,-,-
Cc1nc(CCC(=O)N2CCn3nc(C(=O)Nc4ccccc4)cc3C2)n[nH]1,28µM,-,-,-,-
Cc1ccc2nc(C3CCCN(Cc4cccc(-c5cccnc5)c4)C3)[nH]c(=O)c2c1 (centres undefined),-,?,-,31.6µM!,-
COc1cccc(CN2CCCCCCNC(=O)[C@@H]3CCC[C@@H]32)c1,-,?,-,?,-
SMILES,FLuc inh,NIH3T3 tox,hNpr1 antagonist,HEK cytotox,GPT2 inhibitor
C=C[C@@](C)(CCC=C(C)C)O[C@@H]1O[C@H](CO[C@@H]2OC[C@H](O)[C@H](O)[C@H]2O)[C@@H](O)[C@H](O)[C@H]1O,.,.,.,.,-
CCCc1nc(C)cc(N2CCC(NCCc3ccc(Cl)cc3)CC2)n1,-,?,-,14µM,-
CCOc1ccccc1NC(=O)Cn1c(N(C)Cc2ccccc2)nc(C)cc1=O,-,?,-,35µM,-
CCc1ccc(NC(=O)C2CCc3nc(N4CCN(C(=O)C(C)C)CC4)sc3C2)cc1 (centres undefined),-,-,-,?,-
COc1ccccc1Cn1c(=O)c(C(=O)N2CCN(C(=O)Nc3ccc(Cl)cc3)CC2)nc2cccnc21,.,?,.,?,-
c1ccc2c(c1)CC(n1ccnc1-c1cc3n(n1)CCCNC3)C2,-,?,-,79µM,-
Clc1ccccc1CNC[C@H]1Cn2cc(-c3ccccc3)nc2CO1,56µM,?,-,100µM,-
CC1=C[C@@H](CNC(=O)C2CCCCC2)[C@H](C(C)C)C[C@H]1Cc1nc2ccccc2n1C,-,31.6µM,?,31.6µM,?
COc1ccc(-c2noc([C@@H]3Cc4nc[nH]c4CN3C(=O)Nc3ccc(C)cc3)n2)cc1,18µM,?,?,?,?
COc1ccnc(-c2nnc3ccc(N4CCc5ccccc5CC4)nn23)c1,-,50.1µM,-,56.2µM,-
Cc1cc(C)cc(-c2ccc(CN3CCCC(N[S+](=O)([O-])c4ccccc4)C3)cc2)c1 (centres undefined),.,?,.,45µM,-
CNC(=O)C1(N2CCC[C@H]2C(=O)N2CCCCC2)COC1,-,-,-,-,-
O=C([C@@H]1C[C@H](F)CN1C(=O)c1cccc(Cl)c1)N1CCCCC1,-,-,-,-,-
COC[C@H]1NC(=O)CC[C@H]1C(=O)N1CCN(c2cccc(C)c2C)CC1,.,-,.,-,-
CC1(c2ccccc2)N(Cc2ccccc2F)C(=O)OC12CCN(C(=O)Cc1ccc(O)cc1)CC2 (centres undefined),-,22µM,-,?,-
CCCCNCc1ccc(OCC(O)CN2CCSCC2)c(OC)c1 (centres undefined),-,-,-,-,-
CCN1CC(C(=O)NCc2ccc(-c3ccc(F)cc3)o2)CCC1=O (centres undefined),-,?,-,-,-
O=C(c1cc(C2CC2)[nH]n1)N(Cc1ccc2c(c1)OCO2)C1CC1,28µM,-,-,?,-
CCOC(=O)C1=C(C)N=C2SC=C(CC(=O)Nc3ccc(C)c(C)c3)N2C1c1cccc(OC)c1 (centres undefined),-,40µM,-,45µM,-
Cc1cn2nnc(C(=O)NCc3ccc4c(c3)OCO4)c2c(=O)[nH]1,39.8µM,-,-,-,-
CC1=C[C@@H](CNCc2ccco2)[C@H](C(C)C)C[C@H]1Cc1nnc(-c2ccccc2F)o1,-,?,-,79µM,-
COc1cccc(-c2ccc(CN3CCCC(N[S+](=O)([O-])c4c(C)noc4C)C3)cc2)c1 (centres undefined),.,45µM,.,?,-
CCS(=O)(=O)N1CCCOCCNC(=O)[C@@H]2CCCC[C@@H]21,-,-,-,-,-
